The values that follow come from PubChem BioAssay AID2189 (The Scripps Research Institute Molecular Screening Center, 2009).

Some of the results follow. Active and inactive are the calls of the source. No stated cut-off is given here; in the data, active means inhibition above about 4.9%; inactive means the rest.

Usually inhibition stands for the change of the read-out against control, counted positive when it falls.

For this experiment, the system named is metallo-beta-lactamase IMP-1 (Pseudomonas aeruginosa). Nature of the experiment: IMP-1 metallo-beta-lactamase inhibitors, confirmation, biochemical, epi-absorbance, hits shared with VIM-2 screen (AID 2189).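 Further: 0% = enzyme with vehicle and 100% = vehicle without enzyme.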 To be noted: purified IMP-1 enzyme, absorbance substrate hydrolysis; at 5.6 µM; active compounds read high.
For the molecule `CCC(=C/c1sc2ccc3ccccc3c2[n+]1C)/C=C1\Sc2ccc3ccccc3c2N1C`, the inhibition was 27.6% (active).
Then `NC(=O)c1ccc(NC(=O)COC(=O)c2c3c(nc4ccccc24)/C(=C\c2ccc4c(c2)OCO4)CCC3)cc1`, with -2.29% (inactive).
Then `COc1cc(/C=C2/SC(=S)N(Cc3ccccc3)C2=O)cc(OC)c1O`, with 9.27% (active).
The result for `NS(=O)(=O)c1ccc(NC(=O)COC(=O)c2c3c(nc4ccccc24)/C(=C\c2ccc4c(c2)OCO4)CCC3)cc1` reads -2.39% (inactive).
For `Oc1ccc2ccc3cccc[n+]3c2c1`, the inhibition is 23.2% (active).
As to `Cc1nn(C)cc1N1C(=O)c2cccc3c(N)ccc(c23)C1=O`, the inhibition is 29.8% (active).
Regarding `Nc1c(C(=O)c2cccs2)sc2nsc(SCCN3CCCCC3)c12`, the inhibition is 18.4% (active).
The result for `C/C(=N\Nc1ccc(S(N)(=O)=O)cc1[N+](=O)[O-])c1cccs1` reads 10.6% (active); that for `Cc1cc2nc3c(=O)n(Cc4ccccc4)c(=O)[nH]c3nc2cc1N`, 13.2% (active).
Then `c1ccc(-c2nccc(-c3ccc(-n4cnc5ccccc54)cc3)n2)nc1`, with 0.59% (inactive).
Then `CN1C(=O)c2cccc3c(N)ccc(c23)C1=O`, with 36.2% (active).
